This is a sample that favours compounds with a hit; in the whole collection about 19% have one here.
SARS PLpro yeast: blocks SARS-CoV papain-like protease in a yeast assay. AID 485353. S. cerevisiae expressing SARS-CoV PLpro, growth rescue. 0.19% of 330,000 active. Potency, µM (series often up to 32.9 µM), actives largely listed as activators; calls by dose curve; further: nearly all actives have a fitted effect of over 55% in size
CHX counter: affects cycloheximide protein synthesis inhibition readout, counter-screen | cell reporter, cycloheximide protein synthesis inhibition counterscreen | max response, % | 12% of 300,000 active; in the data active means max response mostly above about 13%, no sharp cut-off; inactive means mostly below about 14%; further: read at 38.3 µM for the half of the compounds with a filed dose
Pf growth 96h: P. falciparum growth inhibition at 96 hours | Potency, µM (series often up to 28.7 µM), hits mostly inhibitors | P. falciparum luciferase reporter growth, 96 h | 6.9% of 320,000 active | AID 504834
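Cell-based qHTS: luciferase-tagged P. falciparum in erythrocytes (2% hematocrit, 0.05% parasitemia final) incubated with compounds for 96 hours, 37 C, 5% CO2; luciferase detection reagent then added and luminescence measured.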
Shiga toxin inh: inhibitors of Shiga toxin in Vero cells. Vero cells, Shiga toxin protein synthesis inhibition reporter. 9.2% of 290,000 active. inhibition, % at 38.7 µM. AID 2315; in the data active means inhibition mostly above about 28%, no sharp cut-off; inactive means mostly below about 43%
AMA1 RON2 block: disrupts binding of P. falciparum AMA1 to RON2; AlphaScreen AMA1-biotinylated RON2 peptide binding; Potency, µM (highest dose often 58.2 µM), hits mostly inhibitors; 0.2% of 360,000 active; further: nearly all actives have a fitted effect of over 45% in size
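AMA1 (3D7) with his tag at 25 nM final met compounds first, then biotinylated RON2 peptide at 25 nM; detection used donor plus acceptor beads, 10 µg/mL apiece, read by AlphaScreen after 30 min at room temperature.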
Pf growth 48h: P. falciparum growth inhibition at 48 hours (one generation); P. falciparum luciferase growth in erythrocytes, 48 h; 5.9% of 310,000 active; Potency, µM (highest dose often 28.7 µM), actives largely listed as inhibitors; AID 504832
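A one-generation exposure of luciferase-tagged malaria parasites in RPMI 1640/Albumax erythrocyte culture, 37 C and 5% CO2. Inhibition is inferred from decreased luminescence after adding detection reagent.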
Large screens that a line does not name were inactive. Unless noted, the call rests on the fitted dose curve; in most records, active means well fitted curve in the direction sought with a large enough effect; inconclusive means small, poorly fitted or top-dose-only effect, or another doubt; inactive means no such curve, though single readings can be large; an effect the other way counts as inactive or inconclusive.

Nc1nnnn1/N=C/c1ccccc1Cl	none (no result: SARS PLpro yeast, CHX counter, Pf growth 96h, Shiga toxin inh, Pf growth 48h)
CCOC(=O)/C(C#N)=C/c1cc(C)n(-c2ccc(C)cc2)c1C	CHX counter 18.5 (no result: Pf growth 48h)
CNc1nc(-c2ccc3c(c2)CCN3C(=O)CC(C)(C)C)c(C)s1	none
CC(C)CNc1oc(-c2ccc(F)cc2)nc1C#N	CHX counter 16, Shiga toxin inh 40
COc1ccc(N(C(C)=O)C2C=CS(=O)(=O)C2)c(OC)c1 (stereo not drawn)	Pf growth 96h 10µM
CC1(C)Cc2c(cnn2-c2ccc(F)cc2)C(NC(=O)C(C)(C)O)C1 (stereo not drawn)	Pf growth 48h inconclusive
CCCCOC(=O)c1ccc(-c2ccc(/C=N/NC(=S)NCC)o2)cc1	Pf growth 96h inconclusive (no result: Pf growth 48h)
COc1ccc(-c2ccc(=O)n(Cc3ccccc3)n2)cc1	CHX counter 21, Shiga toxin inh 28
CCc1ccc(N2C(=O)NC(=O)C(CCc3ccncc3)(CCc3ccncc3)C2=O)cc1	Pf growth 48h inconclusive
Cc1ccc(Cl)cc1N1CCN(C(=O)CCCn2c(=O)c3cccn3c3cccnc32)CC1	SARS PLpro yeast inconclusive, Pf growth 96h inconclusive, Pf growth 48h inconclusive
C=C1CCN([C@@H](CC(C)C)C(=O)NCc2ccco2)S(=O)(=O)c2ccccc21	none (no result: SARS PLpro yeast, CHX counter, Pf growth 96h, Shiga toxin inh, Pf growth 48h)
COc1ccccc1/C=C1\Cc2ccccc2C1=O	CHX counter 32, Shiga toxin inh 51
Cc1ccc(C(=O)N2CCN3C(=O)c4ccccc4C23c2ccc(Cl)cc2)cc1 (stereo not drawn)	Pf growth 96h 6.57µM (no result: Pf growth 48h)
[Cl][In]([Cl])[Cl]	Pf growth 96h 6.7µM, Pf growth 48h 7.6µM (no result: SARS PLpro yeast, CHX counter, Shiga toxin inh, AMA1 RON2 block)
COc1ccc(C2CC(c3cccs3)n3nc(N)nc3N2)cc1 (stereo not drawn)	CHX counter 7.4, Pf growth 96h inconclusive, Shiga toxin inh 23.0
Cc1cc(C)c(S(=O)(=O)N2CCOC2CNC(=O)C(=O)NCCN2CCOCC2)c(C)c1 (stereo not drawn)	Pf growth 48h inconclusive
O=C(Nc1ccc(Br)cc1)c1nn(C23CC4CC(CC(C4)C2)C3)cc1Br	Pf growth 96h 0.185µM, Pf growth 48h inconclusive
O=C(NC(O)C(=O)c1ccccc1)c1ccccn1 (stereo not drawn)	CHX counter 26, Shiga toxin inh 38
COc1cc(SC)ccc1C(=O)Nc1cccc(C)n1	CHX counter 33, Shiga toxin inh 84
COc1ccccc1/C=C1/C(=N/O)C2CCN1CC2	Pf growth 48h 11.7µM
O=C(/C=C/c1ccco1)Nc1nc(-c2ccccc2)cs1	CHX counter 86, Shiga toxin inh 118
O=C(c1cc(-c2ccc(F)cc2)on1)N1CCOCC1	CHX counter 27
CC1CCC(NC(=O)CN2CCN(S(=O)(=O)c3ccc(Br)s3)CC2)CC1 (stereo not drawn)	none (no result: SARS PLpro yeast, CHX counter, Pf growth 96h, Shiga toxin inh, Pf growth 48h)
COc1ccc(NC(=O)c2cccc(C#N)c2)cc1NS(=O)(=O)c1ccc(F)cc1	none
COC(=O)c1ccc(C2CC(=O)NC3=C2C(=O)CCC3)cc1 (stereo not drawn)	Pf growth 96h inconclusive
O=C(c1sc2ccccc2c1Cl)N1CCC2(CC1)OCCO2	CHX counter 12
COc1cc(-c2cc(-c3ccccc3)nc(SCC(=O)Nc3nccs3)c2C#N)cc(OC)c1OC	Pf growth 96h inconclusive, Pf growth 48h 1.2µM
COc1ccccc1NC(=O)c1ccccc1NC(=O)c1ccccn1	Pf growth 96h inconclusive (no result: CHX counter, Shiga toxin inh)
CC1CC(=O)Nc2ccccc2N1S(=O)(=O)c1cccc(Cl)c1 (stereo not drawn)	none
CCN(CC)C(=O)CSc1nc2cc3c(cc2c(=O)n1CCCCCC(=O)NCc1ccc(OC)cc1)OCO3	Pf growth 48h inconclusive
N#C/C(=C\c1ccccc1[N+](=O)[O-])C(=O)NC1CCCCC1	Pf growth 96h inconclusive, Pf growth 48h inconclusive

Screens as filed in PubChem.
